In the supplement of paper PMC12645437, “Orthogonal IMiD-Degron Pairs Induce Selective Protein Degradation in Cells” (ACS Chemical Biology, 2025):
Whole data set: some 8,300 sequences, median “log2 fold change of degron read counts, EGFP-low vs EGFP+ sorted cells (limma voom), compound-induced degradation” near -1.1, cut for the highest 2% near 3.2. Shown is part of a subset that was picked to be rich in the highest values.

Molecular target: T1, CRBN, Q96SW2
T1 chain: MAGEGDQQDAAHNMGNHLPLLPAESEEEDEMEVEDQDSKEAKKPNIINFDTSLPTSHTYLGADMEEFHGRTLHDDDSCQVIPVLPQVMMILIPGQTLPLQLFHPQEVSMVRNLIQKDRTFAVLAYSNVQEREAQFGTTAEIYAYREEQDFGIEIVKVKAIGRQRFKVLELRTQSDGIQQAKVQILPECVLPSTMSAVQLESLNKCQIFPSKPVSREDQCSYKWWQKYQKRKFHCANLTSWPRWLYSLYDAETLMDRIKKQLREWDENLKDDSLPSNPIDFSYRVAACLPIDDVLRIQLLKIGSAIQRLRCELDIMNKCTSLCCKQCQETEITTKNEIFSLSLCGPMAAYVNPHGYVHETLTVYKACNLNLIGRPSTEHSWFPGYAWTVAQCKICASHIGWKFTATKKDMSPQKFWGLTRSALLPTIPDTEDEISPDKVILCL
Experiment: log2 fold change of degron read counts, EGFP-low vs EGFP+ sorted cells (limma voom), compound-induced degradation; higher = more compound-induced degradation of the degron-EGFP fusion; degrons are variants of IKZF1/3 zinc finger 2; compound dose not given here
Details: Jurkat, 18 h

[1] = compound: compound 19 (5-tert-butyl-thalidomide)
[2] = compound: compound 22 (5-morpholino-thalidomide)
[3] = compound: compound 33 (diphenyl IMiD analogue)
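Note: pooled lentiviral library of zinc finger degron-EGFP fusions in mCherry-positive Jurkat cells, FACS-sorted after compound exposure, with degron abundance counted by next-generation sequencing.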

B1: 46F_47M_49D_50V_52G_53A_54T_55F_67L_, Q9UKT9 (peptide)
chain: FMCDVCGATFTQKGNLLRHIKL
- log2 fold change of degron read counts [1]: -2.12
- log2 fold change of degron read counts [2]: -2.03
- log2 fold change of degron read counts [3]: 0.562
- log2 fold change of degron read counts (compound: thalidomide): -1.29

B2: 46F_47I_49P_50I_52G_53A_54L_55F_67L_, Q9UKT9 (peptide)
chain: FICPICGALFTQKGNLLRHIKL
- log2 fold change of degron read counts [1]: -1.19
- log2 fold change of degron read counts [2]: 0.987
- log2 fold change of degron read counts [3]: 1.39
- log2 fold change of degron read counts (compound: thalidomide): 1.34

B3: 46L_47Y_49P_50I_52G_53F_54G_55C_67L_, Q9UKT9 (peptide)
chain: LYCPICGFGCTQKGNLLRHIKL
- log2 fold change of degron read counts [1]: 3.31
- log2 fold change of degron read counts [2]: 2.96
- log2 fold change of degron read counts [3]: 2.48
- log2 fold change of degron read counts (compound: thalidomide): 1.46

B4: 46L_47F_49P_50I_52G_53F_54G_55C_67L_, Q9UKT9 (peptide)
chain: LFCPICGFGCTQKGNLLRHIKL
- log2 fold change of degron read counts [1]: 3.06
- log2 fold change of degron read counts [2]: 2.74
- log2 fold change of degron read counts [3]: 2.03
- log2 fold change of degron read counts (compound: thalidomide): 1.48

B5: 46L_47R_49P_50I_52G_53F_54G_55C_67L_, Q9UKT9 (peptide)
chain: LRCPICGFGCTQKGNLLRHIKL
- log2 fold change of degron read counts [1]: 2.74
- log2 fold change of degron read counts [2]: 2.14
- log2 fold change of degron read counts [3]: 2.33
- log2 fold change of degron read counts (compound: thalidomide): 2.47

B6: 46L_47L_49P_50I_52G_53F_54A_55C_67L_, Q9UKT9 (peptide)
chain: LLCPICGFACTQKGNLLRHIKL
- log2 fold change of degron read counts [1]: 0.701
- log2 fold change of degron read counts [2]: 0.253
- log2 fold change of degron read counts [3]: 1.48
- log2 fold change of degron read counts (compound: thalidomide): 1.92

B7: 46L_47M_49P_50I_52G_53F_54A_55C_67L_, Q9UKT9 (peptide)
chain: LMCPICGFACTQKGNLLRHIKL
- log2 fold change of degron read counts [1]: 1.55
- log2 fold change of degron read counts [2]: 2.48
- log2 fold change of degron read counts [3]: 2.86
- log2 fold change of degron read counts (compound: thalidomide): 2.97

B8: 46L_47G_49P_50I_52G_53F_54A_55C_67L_, Q9UKT9 (peptide)
chain: LGCPICGFACTQKGNLLRHIKL
- log2 fold change of degron read counts [1]: 3.1
- log2 fold change of degron read counts [2]: 2.1
- log2 fold change of degron read counts [3]: 1.7
- log2 fold change of degron read counts (compound: thalidomide): 1.09

B9: 46L_47W_49P_50I_52G_53F_54A_55C_67L_, Q9UKT9 (peptide)
chain: LWCPICGFACTQKGNLLRHIKL
- log2 fold change of degron read counts [1]: 2.95
- log2 fold change of degron read counts [2]: 3.32
- log2 fold change of degron read counts [3]: 2.72
- log2 fold change of degron read counts (compound: thalidomide): 1.84

B10: 46L_47I_49P_50I_52G_53F_54A_55C_67L_, Q9UKT9 (peptide)
chain: LICPICGFACTQKGNLLRHIKL
- log2 fold change of degron read counts [1]: 0.747
- log2 fold change of degron read counts [2]: 2.69
- log2 fold change of degron read counts [3]: 1.82
- log2 fold change of degron read counts (compound: thalidomide): 2.87

B11: 46L_47Q_49P_50I_52G_53F_54A_55C_67L_, Q9UKT9 (peptide)
chain: LQCPICGFACTQKGNLLRHIKL
- log2 fold change of degron read counts [1]: 2.66
- log2 fold change of degron read counts [2]: 2.96
- log2 fold change of degron read counts [3]: 2.47
- log2 fold change of degron read counts (compound: thalidomide): 3.55

B12: 46F_47H_49E_50I_52G_53R_54H_55F_67L_, Q9UKT9 (peptide)
chain: FHCEICGRHFTQKGNLLRHIKL
- log2 fold change of degron read counts [1]: -0.861
- log2 fold change of degron read counts [2]: -2.23
- log2 fold change of degron read counts [3]: -1.35
- log2 fold change of degron read counts (compound: thalidomide): -1.95

B13: 46F_47V_49N_50Q_52G_53A_54C_55F_67L_, Q9UKT9 (peptide)
chain: FVCNQCGACFTQKGNLLRHIKL
- log2 fold change of degron read counts [1]: -2.19
- log2 fold change of degron read counts [2]: -2.11
- log2 fold change of degron read counts [3]: -0.29
- log2 fold change of degron read counts (compound: thalidomide): -1.14

B14: 46L_47N_49P_50I_52G_53F_54E_55C_67L_, Q9UKT9 (peptide)
chain: LNCPICGFECTQKGNLLRHIKL
- log2 fold change of degron read counts [1]: 1.07
- log2 fold change of degron read counts [2]: -0.0323
- log2 fold change of degron read counts [3]: 0.322
- log2 fold change of degron read counts (compound: thalidomide): 1

B15: 46F_47W_49E_50Q_52G_53A_54R_55F_67L_, Q9UKT9 (peptide)
chain: FWCEQCGARFTQKGNLLRHIKL
- log2 fold change of degron read counts [1]: 1.69
- log2 fold change of degron read counts [2]: 3.12
- log2 fold change of degron read counts [3]: 0.0332
- log2 fold change of degron read counts (compound: thalidomide): -0.593

B16: 46F_47M_49P_50I_52G_53R_54P_55F_67L_, Q9UKT9 (peptide)
chain: FMCPICGRPFTQKGNLLRHIKL
- log2 fold change of degron read counts [1]: 0.216
- log2 fold change of degron read counts [2]: 0.55
- log2 fold change of degron read counts [3]: 1.39
- log2 fold change of degron read counts (compound: thalidomide): 0.856

B17: 46F_47S_49E_50I_52G_53R_54E_55F_67L_, Q9UKT9 (peptide)
chain: FSCEICGREFTQKGNLLRHIKL
- log2 fold change of degron read counts [1]: -2.51
- log2 fold change of degron read counts [2]: -2.86
- log2 fold change of degron read counts [3]: -1.9
- log2 fold change of degron read counts (compound: thalidomide): -2.01

B18: 46F_47A_49D_50Q_52G_53A_54S_55F_67L_, Q9UKT9 (peptide)
chain: FACDQCGASFTQKGNLLRHIKL
- log2 fold change of degron read counts [1]: -0.53
- log2 fold change of degron read counts [2]: -1.83
- log2 fold change of degron read counts [3]: -2.25
- log2 fold change of degron read counts (compound: thalidomide): -3.41

B19: 46F_47M_49E_50V_52G_53A_54T_55F_67L_, Q9UKT9 (peptide)
chain: FMCEVCGATFTQKGNLLRHIKL
- log2 fold change of degron read counts [1]: -1.56
- log2 fold change of degron read counts [2]: -0.319
- log2 fold change of degron read counts [3]: 2.09
- log2 fold change of degron read counts (compound: thalidomide): 0.937

B20: 46F_47S_49E_50V_52G_53A_54T_55F_67L_, Q9UKT9 (peptide)
chain: FSCEVCGATFTQKGNLLRHIKL
- log2 fold change of degron read counts [1]: 2.73
- log2 fold change of degron read counts [2]: 2.4
- log2 fold change of degron read counts [3]: 1.63
- log2 fold change of degron read counts (compound: thalidomide): 1.3

B21: 46F_47W_49E_50V_52G_53A_54T_55F_67L_, Q9UKT9 (peptide)
chain: FWCEVCGATFTQKGNLLRHIKL
- log2 fold change of degron read counts [1]: 2.75
- log2 fold change of degron read counts [2]: 3.75
- log2 fold change of degron read counts [3]: 1.87
- log2 fold change of degron read counts (compound: thalidomide): 0.335

B22: 46F_47R_49E_50V_52G_53A_54T_55F_67L_, Q9UKT9 (peptide)
chain: FRCEVCGATFTQKGNLLRHIKL
- log2 fold change of degron read counts [1]: -0.885
- log2 fold change of degron read counts [2]: -1.05
- log2 fold change of degron read counts [3]: 1.42
- log2 fold change of degron read counts (compound: thalidomide): 1.06

B23: 46F_47D_49E_50V_52G_53A_54T_55F_67L_, Q9UKT9 (peptide)
chain: FDCEVCGATFTQKGNLLRHIKL
- log2 fold change of degron read counts [1]: 0.941
- log2 fold change of degron read counts [2]: -0.571
- log2 fold change of degron read counts [3]: -0.022
- log2 fold change of degron read counts (compound: thalidomide): 0.317

B24: 46F_47K_49E_50V_52G_53A_54T_55F_67L_, Q9UKT9 (peptide)
chain: FKCEVCGATFTQKGNLLRHIKL
- log2 fold change of degron read counts [1]: -1.63
- log2 fold change of degron read counts [2]: -3.47
- log2 fold change of degron read counts [3]: -2.68
- log2 fold change of degron read counts (compound: thalidomide): -1.11

B25: 46F_47A_49E_50V_52G_53A_54T_55F_67L_, Q9UKT9 (peptide)
chain: FACEVCGATFTQKGNLLRHIKL
- log2 fold change of degron read counts [1]: 3.32
- log2 fold change of degron read counts [2]: 2.03
- log2 fold change of degron read counts [3]: 0.449
- log2 fold change of degron read counts (compound: thalidomide): -0.11

B26: 46F_47Q_49E_50V_52G_53A_54T_55F_67L_, Q9UKT9 (peptide)
chain: FQCEVCGATFTQKGNLLRHIKL
- log2 fold change of degron read counts [1]: 0.152
- log2 fold change of degron read counts [2]: 2.64
- log2 fold change of degron read counts [3]: 2.01
- log2 fold change of degron read counts (compound: thalidomide): 3.74

B27: 46F_47G_49E_50V_52G_53A_54T_55F_67L_, Q9UKT9 (peptide)
chain: FGCEVCGATFTQKGNLLRHIKL
- log2 fold change of degron read counts [1]: 3.09
- log2 fold change of degron read counts [2]: 2.54
- log2 fold change of degron read counts [3]: 0.976
- log2 fold change of degron read counts (compound: thalidomide): 0.784

B28: 46F_47Y_49E_50V_52G_53A_54T_55F_67L_, Q9UKT9 (peptide)
chain: FYCEVCGATFTQKGNLLRHIKL
- log2 fold change of degron read counts [1]: 3.1
- log2 fold change of degron read counts [2]: 4.14
- log2 fold change of degron read counts [3]: 2.47
- log2 fold change of degron read counts (compound: thalidomide): 1.12

B29: 46F_47C_49E_50V_52G_53A_54T_55F_67L_, Q9UKT9 (peptide)
chain: FCCEVCGATFTQKGNLLRHIKL
- log2 fold change of degron read counts [1]: 1.77
- log2 fold change of degron read counts [2]: 2.12
- log2 fold change of degron read counts [3]: 2.55
- log2 fold change of degron read counts (compound: thalidomide): 2.46

B30: 46F_47N_49E_50V_52G_53A_54T_55F_67L_, Q9UKT9 (peptide)
chain: FNCEVCGATFTQKGNLLRHIKL
- log2 fold change of degron read counts [1]: 1.35
- log2 fold change of degron read counts [2]: 0.0506
- log2 fold change of degron read counts [3]: 0.168
- log2 fold change of degron read counts (compound: thalidomide): -0.31
